Assay outcomes (PubChem)
Shiga inhibitor – blocks Shiga toxin action in Vero cells; 9.2% of 290,000 active; Vero cells, Shiga toxin protein synthesis inhibition reporter; inhibition, % at 38.7 µM; AID 2315; in the data active = inhibition mostly above about 28%, no sharp cut-off; inactive = mostly below about 43%
CHX counter – counter-screen for Shiga toxin inhibitors: cycloheximide protein synthesis inhibition | max response, % | AID 2314 | 12% of 300,000 active | cell reporter, cycloheximide protein synthesis inhibition counterscreen; in the data active = max response mostly above about 13%, no sharp cut-off; inactive = mostly below about 14%; note: read at 38.3 µM for the half of the compounds with a filed dose
AMA1-RON2 inh – inhibitors of Plasmodium falciparum AMA1-RON2 interaction; AlphaScreen AMA1-biotinylated RON2 peptide binding; Potency, µM (top dose mostly 58.2 µM), usual class: inhibitors; 0.2% of 360,000 active; AID 720542; active = well fitted inhibition curve with a large enough effect; inconclusive = small, poorly fitted or top-dose-only effect; inactive = no such curve, though single readings can be large or run the other way; note: nearly all actives have a fitted effect of over 45% in size
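AMA1 (3D7) with his tag at 25 nM final met compounds first, then biotinylated RON2 peptide at 25 nM; detection used donor plus acceptor beads, 10 µg/mL apiece, read by AlphaScreen after 30 min at room temperature.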
Lassa entry inh – inhibitors of Lassa virus binding or cell entry. 1.2% of 300,000 active. AID 540256. Lassa virus pseudotype entry inhibition, cell reporter. Potency, µM (titrated, usually from 37.9 µM), most hits filed as inhibitors; calls by dose curve; tested in HEK293 cells; note: nearly all actives have a fitted effect of over 50% in size
Marburg entry inh – blocks Marburg virus binding to or entry into cells; Marburg virus pseudotyped entry inhibition, cell reporter; Potency, µM (doses to about 37.8 µM), hits mostly inhibitors; 1.8% of 300,000 active; calls by dose curve; tested in HEK293 cells
A number is an active result. Only a selection was taken, and hits are over-represented in it overall.

Results for O=C(O)C1OC1(c1ccccc1Cl)c1ccccc1Cl (centres undefined) ?
AMA1-RON2 inh: inactive; Lassa entry inh: inactive; Marburg entry inh: inactive

Results for Cc1ccccc1OCCn1c(=S)[nH]c2c(N)ncnc21 ?
Shiga inhibitor: inactive; CHX counter: inactive; AMA1-RON2 inh: inactive

What do the screens show for `CCN1C[C@@H]2[C@@H]3C(=O)N(C)C(=O)[C@@H]3[C@](Cc3ccccc3)(C1=O)N2C(=O)c1ccc(F)cc1`?
AMA1-RON2 inh: inactive

What do the screens show for `O=C(c1ccco1)N1CCN(C(=O)c2cc(-c3ccccc3)nc3ccccc23)CC1`?
Shiga inhibitor: inactive; CHX counter: 19; AMA1-RON2 inh: inactive; Lassa entry inh: inconclusive; Marburg entry inh: inconclusive

How did O=C(N/N=C/c1cn(-c2cccs2)nc1-c1ccccc1)c1ccccc1Br do in these assays?
Shiga inhibitor: inactive; CHX counter: 25; AMA1-RON2 inh: inactive; Lassa entry inh: inactive; Marburg entry inh: inactive

How did CC(Oc1ccc(Cl)cc1Cl)c1nc(-c2ccc(NC(=O)c3cccnc3)cc2)no1 (centres undefined) do in these assays?
Shiga inhibitor: inactive; CHX counter: inactive; AMA1-RON2 inh: inactive; Lassa entry inh: inconclusive; Marburg entry inh: 11µM

Results for C/C(=N\NC(=O)COc1ccccc1[N+](=O)[O-])c1cccs1 ?
Shiga inhibitor: 65.7; CHX counter: 43.3; AMA1-RON2 inh: inactive; Lassa entry inh: inactive; Marburg entry inh: inactive

How did CC[C@H](C)[C@H](NC(=O)[C@H](Cc1ccc(O)cc1)NC(=O)[C@@H](NC(=O)[C@@H](N)CCCN=C(N)N)C(C)C)C(=O)N[C@@H](Cc1cnc[nH]1)C(=O)N1CCC[C@H]1C(=O)N[C@@H](Cc1ccccc1)C(=O)O do in these assays?
Shiga inhibitor: inactive; CHX counter: inactive

How did O=C(C1CCCCC1)N1C[C@H](n2cc(-c3ccc(F)cc3)nn2)[C@@H](O)C[C@@H]1c1ccccc1 do in these assays?
AMA1-RON2 inh: inactive

How did O=C(Nc1ccc(Cn2cccn2)cc1)c1ccc(COc2ccc(Br)cc2)cc1 do in these assays?
Shiga inhibitor: inactive; CHX counter: inactive; AMA1-RON2 inh: inactive; Lassa entry inh: inactive; Marburg entry inh: inactive

Results for C(=C\c1ccccn1)/c1ccncc1 ?
Shiga inhibitor: 77.8; CHX counter: 21.5; AMA1-RON2 inh: inactive

Results for O=C(OCC(=O)N1CCc2ccccc2C1)c1cccs1 ?
Shiga inhibitor: 77; CHX counter: 47; AMA1-RON2 inh: inactive; Lassa entry inh: inactive; Marburg entry inh: inactive

What do the screens show for `O=c1oc(-c2ccc(C(F)(F)F)cc2)nn1Cc1cc(Cl)ccc1O`?
Shiga inhibitor: inactive; CHX counter: inactive

Results for CCC(=O)N(CC(=O)Nc1sc(C)c(C)c1C(N)=O)C1CCCC1 ?
Shiga inhibitor: inactive; CHX counter: inactive; AMA1-RON2 inh: inactive; Lassa entry inh: inactive; Marburg entry inh: inactive

Results for O=C(N/N=C/c1ccco1)C1CC1c1ccccc1 (centres undefined) ?
Shiga inhibitor: inactive; CHX counter: inactive; AMA1-RON2 inh: inactive; Lassa entry inh: 18.4µM; Marburg entry inh: inactive

What do the screens show for `COc1ccc(C(=O)NCC(=O)OCC(=O)N2CC(C)OC(C)C2)cc1OC` (centres undefined)?
AMA1-RON2 inh: inactive; Lassa entry inh: inconclusive; Marburg entry inh: inactive

What do the screens show for `COc1ccccc1-c1noc(-c2ccccc2C(=O)NCC2CCCO2)n1` (centres undefined)?
Shiga inhibitor: inactive; CHX counter: 16; AMA1-RON2 inh: inactive

How did Cc1nc(/C=C/c2ccccc2)cc(/C=C/c2ccccc2)n1 do in these assays?
Shiga inhibitor: 63; CHX counter: 30; AMA1-RON2 inh: inactive; Lassa entry inh: inactive; Marburg entry inh: inactive

How did O=S(=O)(Nc1c(Br)cc(Br)c2cccnc12)C1CCCCC1 do in these assays?
Shiga inhibitor: inactive; CHX counter: inactive

How did O=C(COC(=O)c1ccco1)NCc1ccc2c(c1)OCO2 do in these assays?
Shiga inhibitor: inactive; CHX counter: inactive; AMA1-RON2 inh: inactive

What do the screens show for `COc1ccc(NC(=O)COc2coc(CN3CCN(c4ccccc4)CC3)cc2=O)cc1`?
AMA1-RON2 inh: inactive; Lassa entry inh: inactive; Marburg entry inh: inactive

What do the screens show for `CCOC(=O)c1ccc(Nc2cnc3ccccc3n2)cc1`?
Shiga inhibitor: 78; CHX counter: 47; AMA1-RON2 inh: inactive; Lassa entry inh: inactive; Marburg entry inh: inconclusive

How did O=C(NCC1CCCO1)c1cccc(Oc2ccccc2)c1 (centres undefined) do in these assays?
Shiga inhibitor: 53; CHX counter: 33; AMA1-RON2 inh: inactive; Lassa entry inh: inactive; Marburg entry inh: inconclusive

What do the screens show for `NS(=O)(=O)c1ccc(N/C=C\C(=O)c2ccncc2)cc1`?
Shiga inhibitor: inactive; CHX counter: inactive; AMA1-RON2 inh: inactive; Lassa entry inh: inactive; Marburg entry inh: inconclusive

Results for CCCCN(CCCC)CCNC(=O)CSCc1ccc(C)cc1 ?
Shiga inhibitor: inactive; CHX counter: inactive; AMA1-RON2 inh: inactive; Lassa entry inh: inactive; Marburg entry inh: 7.1µM

Results for COc1ccc(-c2csc(Nc3ccc(C)cn3)n2)cc1 ?
Shiga inhibitor: inactive; CHX counter: inactive; AMA1-RON2 inh: inactive; Lassa entry inh: inactive; Marburg entry inh: inactive

Results for COc1ccc(OCCC(=O)N2CCN(C)CC2)cc1 ?
Shiga inhibitor: inactive; CHX counter: inactive; AMA1-RON2 inh: inactive

Results for COc1ccccc1C(=O)OCC(=O)Nc1ccc(OC(F)F)cc1 ?
Shiga inhibitor: 92.5; CHX counter: 21.3; AMA1-RON2 inh: inactive; Lassa entry inh: inactive; Marburg entry inh: inactive

Results for Cc1ccc(C(=O)NCc2ccco2)cc1S(=O)(=O)N1CCCCC1 ?
Shiga inhibitor: inactive; CHX counter: inactive; AMA1-RON2 inh: inactive; Lassa entry inh: inconclusive; Marburg entry inh: inactive

Results for CCOC(=O)C1=C(CSc2nc(-c3ccccc3)ccc2C#N)OC(N)=C(C#N)C1c1cccnc1 (centres undefined) ?
Shiga inhibitor: 92; CHX counter: 42; AMA1-RON2 inh: inactive; Lassa entry inh: inactive; Marburg entry inh: inactive

Results for CCOc1cc(/C=N/N=C(\N)c2nonc2N)cc(Br)c1OCc1cccc2ccccc12 ?
Shiga inhibitor: inactive; CHX counter: inactive; AMA1-RON2 inh: inactive; Lassa entry inh: inconclusive; Marburg entry inh: inconclusive

Results for O=C(OCCN1CCCCC1)c1ccc(O)cc1 ?
Shiga inhibitor: inactive; CHX counter: 22.7; AMA1-RON2 inh: inactive; Lassa entry inh: inactive; Marburg entry inh: inactive

How did O=C(NN=Cc1ccc(O)cc1)C(=O)NN=Cc1ccc(O)cc1 do in these assays?
AMA1-RON2 inh: inactive; Lassa entry inh: inactive; Marburg entry inh: inactive

Results for COc1ccc(/C=C(\C#N)c2nc3ccccc3[nH]2)cc1O ?
Shiga inhibitor: 29; CHX counter: 19; AMA1-RON2 inh: inactive; Lassa entry inh: inactive; Marburg entry inh: inconclusive

Results for N=C1C=CC(=C(c2ccc(N)cc2)c2ccc(N)cc2)C=C1 ?
AMA1-RON2 inh: 14.1µM; Lassa entry inh: 5.01µM; Marburg entry inh: 3.98µM

Results for O=C(/C=C/c1ccccc1)Nc1ccc(N2CCCCC2)cc1 ?
Shiga inhibitor: inactive; CHX counter: 26; AMA1-RON2 inh: inactive; Lassa entry inh: inactive; Marburg entry inh: inactive
